Structures can show the parent of a compound that is named as a salt. ± gives the standard deviation of the averaged measurements.
tested on: Danio rerio Tg(wt1b:EGFP) embryo, pronephros; assay: pronephric angle neck segment to proximal convoluted tubule (mean of left and right), fold change vs DMSO control; higher = larger pronephric angle; conditions: 25 µM; exposure: 24-48 hpf
Method in brief: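 In HEPES-buffered E3 with 0.003% PTU and 0.5% DMSO, dechorionated Tg(wt1b:EGFP) zebrafish embryos were exposed to 25 μM compound from 24 to 48 hpf at 28.5°C. Pronephroi were then imaged dorsally at 470 nm in 10 z-slices, in 96-well plates filled with agarose. On maximum projections, a Fiji macro turned 16 manually placed reference points into distances and angles, and values more than 2 SD from the feature mean were excluded. Features are fold changes relative to the mean of DMSO-treated embryos from the same day.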

| Compound | pronephric angle neck segment |
| --- | --- |
| NS(=O)(=O)Cc1noc2ccccc12 [Zonisamide] | 1.02 ± 0.017 |
| CCN1CC(CCN2CCOCC2)C(c2ccccc2)(c2ccccc2)C1=O (configuration not stated) [Doxapram hydrochloride] | 0.9542 ± 0.0079 |
| CC(C)[N+](C)(CCOC(=O)C1c2ccccc2Oc2ccccc21)C(C)C [Propantheline bromide] | 0.942 ± 0.01 |
| Nc1nc2n[nH]nc2c(=O)[nH]1 [Azaguanine-8] | 0.984 ± 0.02 |
| CCOC(=O)c1ccc(OC(=O)CCCCCNC(=N)N)cc1 [Gabexate mesilate] | 0.961 ± 0.013 |
| CN(C)[C@@H]1C(O)=C(C(N)=O)C(=O)[C@@]2(O)C(O)=C3C(=O)c4c(O)cccc4[C@@](C)(O)[C@H]3[C@H](O)[C@@H]12 [Oxytetracycline dihydrate] | 0.9153 ± 0.0078 |
| CCC(C)(CN(C)C)OC(=O)c1ccccc1 (configuration not stated) [Amyleine hydrochloride] | 0.9967 ± 0.0077 |
| CCN1CCC[C@H]1CNC(=O)c1c(OC)ccc(Br)c1OC [Remoxipride Hydrochloride] | 0.976 ± 0.032 |
| CN(C)c1cc(NC(=O)CNC(C)(C)C)c(O)c2c1C[C@H]1C[C@H]3[C@H](N(C)C)C(O)=C(C(N)=O)C(=O)[C@@]3(O)C(O)=C1C2=O [Tigecycline] | 0.954 ± 0.02 |
| CC(C)N1CCN(c2ccc(OCC3COC(Cn4cncn4)(c4ccc(Cl)cc4Cl)O3)cc2)CC1 (configuration not stated) [Terconazole] | 0.948 ± 0.017 |
| CCCCNc1cc(C(=O)O)cc(S(N)(=O)=O)c1Oc1ccccc1 [Bumetanide] | 1 ± 0.022 |
| COC(=O)[C@H]1[C@H]2C[C@@H]3c4[nH]c5cc(OC)ccc5c4CCN3C[C@H]2C[C@@H](OC(=O)c2cc(OC)c(OC)c(OC)c2)[C@@H]1OC [Reserpine] | 1.0157 ± 3.5e-05 |

From the supplement of paper PMC7366291
